A selection: hits, their analogues and other compounds. The true share with any hit is near 2.3%.
MCL1 BIM primary – inhibitors of human MCL1 binding to BIM-BH3 peptide | Q07820 | GST-MCL1 / FITC-Bim-BH3 fluorescence polarization | inhibition, % at 10.9 µM | 0.68% of 320,000 active | AID 2057;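 active means inhibition above the mean inhibition of all tested compounds plus 3 SD, set per campaign, cut at about 40% in these data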;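 further: higher means more loss of mP so more displacement of Bim peptide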
Mcl1 Bid PPI – disrupts binding of human Mcl-1 to Bid peptide. Q07820. 0.97% of 220,000 active. TR-FRET Mcl-1/Bid-Dy647 peptide binding, 1536-well. inhibition, % at 21.7 µM;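 active means compounds that cut the binding signal by more than half at the single screening dose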;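 further: His-tagged Mcl-1 with europium anti-His antibody binding Bid BH3 peptide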
GLD-1 RNA inh – GLD-1-TGE RNA interaction inhibition (C. elegans). purified GLD-1 + fluorescein TGE RNA, fluorescence polarization. inhibition, % at 5.96 µM. 0.44% of 320,000 active;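 active means percent inhibition above a per-plate cutoff, the plate mean of test compounds plus 3 SD, cut at about 30% in these data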
Target sequence (Q17339 whole entry, looked up): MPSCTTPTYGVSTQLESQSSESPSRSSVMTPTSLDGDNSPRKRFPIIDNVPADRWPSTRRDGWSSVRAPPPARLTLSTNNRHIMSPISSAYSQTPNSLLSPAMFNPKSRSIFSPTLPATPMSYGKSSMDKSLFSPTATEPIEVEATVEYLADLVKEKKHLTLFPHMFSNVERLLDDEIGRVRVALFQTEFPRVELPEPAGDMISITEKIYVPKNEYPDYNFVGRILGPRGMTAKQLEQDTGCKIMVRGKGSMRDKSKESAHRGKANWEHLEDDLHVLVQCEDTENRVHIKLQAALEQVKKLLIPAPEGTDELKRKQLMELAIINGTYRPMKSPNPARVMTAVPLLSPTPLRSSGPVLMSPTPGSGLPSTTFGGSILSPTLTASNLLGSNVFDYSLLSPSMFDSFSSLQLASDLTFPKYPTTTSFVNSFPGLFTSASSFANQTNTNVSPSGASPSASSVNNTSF
Bim-Mcl-1 – human Bim-Mcl-1 interaction inhibition. AID 1009. inhibition, % at 10 µM. Bead-based flow cytometry, Bim peptide-Mcl-1 binding. 0.1% of 190,000 active; in the data active means inhibition above about 40%
Bcl-xL primary – Bcl-xL (human) inhibition; Q07817; GST-Bcl-xL / FITC-Bim BH3 peptide fluorescence polarization; inhibition, % at 10.9 µM; 0.7% of 320,000 active; AID 2129;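 active means inhibition above the mean of all tested compounds plus 3 SD, cutoff set per campaign, cut at about 30% in these data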;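 further: inhibitors lower millipolarization by displacing the labeled peptide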
Target sequence (Q07817 whole entry, looked up): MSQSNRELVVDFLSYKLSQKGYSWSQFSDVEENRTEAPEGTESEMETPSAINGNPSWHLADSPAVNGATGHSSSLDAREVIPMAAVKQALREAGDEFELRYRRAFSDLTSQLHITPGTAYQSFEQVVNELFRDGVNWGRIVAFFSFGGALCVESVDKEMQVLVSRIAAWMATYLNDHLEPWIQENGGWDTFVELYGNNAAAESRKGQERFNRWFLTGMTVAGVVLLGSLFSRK
Mcl1-Noxa inh – disrupts binding of human Mcl-1 to Noxa peptide. AID 1022. inhibition, % at 21.7 µM. 1.5% of 220,000 active. Q07820. TR-FRET Mcl-1/Noxa peptide binding, 2 h;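 active means compounds that cut the protein-peptide binding signal by more than 50% relative to plate controls in a single-dose test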;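 further: His-tagged Mcl-1 with rhodamine Noxa BH3 peptide and terbium anti-His antibody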
Each line names hits and unclear results; the compound was inactive in the other large screens.

Cn1c(=O)c2c(C(=O)O)cc(-c3ccccc3)nc2n(Cc2ccccc2)c1=O	Bcl-xL primary 38 (no result: Mcl1 Bid PPI, Bim-Mcl-1, Mcl1-Noxa inh)
CCOc1ccc(OCC)c(NC(=O)CN2CCN(c3ccc(C)cc3C)CC2)c1	Mcl1 Bid PPI 51
CCS(=O)(=O)C1=NN2C(=N)/C(=C\c3ccc(SCc4ccco4)o3)C(=O)N=C2S1	Mcl1-Noxa inh 80 (no result: MCL1 BIM primary, GLD-1 RNA inh, Bcl-xL primary)
C#CCOCCOCCOCCNc1nc(N2CCN(C(=O)[C@H](Cc3cc4ccccc4[nH]3)n3cc([C@@H](N)C(C)CC)nn3)CC2)nc(N2CCN(C(=O)[C@H](Cc3cc4ccccc4[nH]3)n3cc([C@@H](N)Cc4ccc(O)cc4)nn3)CC2)n1 (stereo partly specified)	Mcl1 Bid PPI 85, Mcl1-Noxa inh 61
CSc1cccc(NC(=O)c2ccccc2N(C)S(C)(=O)=O)c1	none
CN(CC(=O)Nc1cccnc1)S(=O)(=O)c1ccccc1	Mcl1 Bid PPI 64
CCOC(=O)c1sc2nc(N3CCOCC3)c3c(c2c1N)CCCC3	none
COc1ccc(C(=O)/C=C/c2ccc(N3CCCCC3)c([N+](=O)[O-])c2)cc1	Mcl1 Bid PPI 100
Cc1ccc(N2CC(C(=O)Nc3nnc(SCC(=O)N4CCOCC4)s3)CC2=O)cc1 (stereo unspecified)	none (no result: Mcl1 Bid PPI, Bim-Mcl-1, Mcl1-Noxa inh)
Cc1ccc(C(=O)NCC(=O)OC(C)C(=O)Nc2ccc(N(C)C)cc2)cc1C (stereo unspecified)	Mcl1-Noxa inh 71
COc1cc(C(=O)NS(=O)(=O)c2ccccc2C)ccc1Cc1cn(C)c2ccc(NC(=O)OC3CCCC3)cc12	Bcl-xL primary 37
C=CC[C@@H](CC(=O)NCCO)C(=O)N[C@@H](COC(=O)[C@@H](CC=C)CC(=O)OC(C)(C)C)Cc1c[nH]c2ccccc12	none (no result: MCL1 BIM primary, Mcl1 Bid PPI, Bim-Mcl-1, Bcl-xL primary, Mcl1-Noxa inh)
O=C(O)c1cc(-c2cc(C(=O)O)c3ccccc3n2)nc2ccccc12	none (no result: Mcl1 Bid PPI, Bim-Mcl-1, Mcl1-Noxa inh)
CCOCCCn1c(=S)[nH]c2cc(C(=O)NC3CCCC(C)C3C)ccc2c1=O (stereo unspecified)	none (no result: Mcl1 Bid PPI, Bim-Mcl-1, Mcl1-Noxa inh)
CC(=O)c1sc2nc(-c3cccs3)ccc2c1N	Mcl1-Noxa inh 74
O=[N+]([O-])c1ccccc1/C=N/n1c(-c2cccnc2)n[nH]c1=S	none
O=S(=O)(NCC(c1ccco1)N1CCCCC1)c1ccccc1C(F)(F)F (stereo unspecified)	none (no result: Mcl1 Bid PPI, Bim-Mcl-1, Mcl1-Noxa inh)
COc1ccc(NS(=O)(=O)c2ccc(NC(=S)NC(=O)/C=C/c3ccccc3)cc2)nn1	Mcl1-Noxa inh 58.1
Cc1ccc(CN2C(=O)N/C(=C\c3ccc(-c4ccc(C(=O)O)cc4C)o3)C2=O)cc1	Mcl1-Noxa inh 57 (no result: Bim-Mcl-1)
Cc1ccc(Nc2nc(=O)c3cccnc3s2)cc1	none (no result: Bim-Mcl-1)
O=C(c1ccc(F)cc1)N1CCN(Cc2ccccc2Br)CC1	Mcl1 Bid PPI 60
O=C(O)c1cc(-c2ccco2)nc2ccccc12	MCL1 BIM primary 46.1, Bcl-xL primary 33.6
CCOC(=O)N1CCN(CC(=O)Nc2cc(OCC)ccc2OCC)CC1	Mcl1 Bid PPI 60
O=C(NNC(=O)c1cc(-c2ccc(Cl)cc2)nc2ccccc12)c1csc(N2CCOCC2)n1	none (no result: Mcl1 Bid PPI, Bim-Mcl-1, Mcl1-Noxa inh)
O=c1[nH]c(O)c(/C=C2\C=Nc3ccccc32)[nH]1	none (no result: MCL1 BIM primary, GLD-1 RNA inh, Bim-Mcl-1, Bcl-xL primary)
O=C(/C=C/c1cccnc1)c1ccc(O)cc1	Mcl1-Noxa inh 85 (no result: Bim-Mcl-1)
CCNC(=O)N(C)C[C@H]1N[C@@](C)(C(=O)OC)[C@H]2C(=O)N(Cc3ccccc3)C(=O)[C@@H]12	none (no result: MCL1 BIM primary, Mcl1 Bid PPI, Bim-Mcl-1, Bcl-xL primary, Mcl1-Noxa inh)
Cc1cc(N2CCOCC2)n2cc(-c3ccccc3)nc2n1	none
CCOC(=O)[C@H]1[C@H]2COc3ccccc3[C@@H]2N2C(=O)CN(Cc3ccc(C)cc3)C(=O)[C@@]12C	GLD-1 RNA inh 91 (no result: MCL1 BIM primary, Mcl1 Bid PPI, Bim-Mcl-1, Bcl-xL primary, Mcl1-Noxa inh)
COc1ccc(/C=C2/C(=O)N(Cc3ccccc3)N=C2C)cc1	none
COC(=O)c1c(NC(=O)Cc2cccs2)sc2c1CCCC2	Mcl1-Noxa inh 80
CC1=CC(C)(C)Nc2ccc(OC(=O)CN3C(=O)c4ccccc4C3=O)cc21	none
C=CCc1cccc2cc(C(=O)Nc3ccc(S(=O)(=O)Nc4nnc(CC)s4)cc3)c(=O)oc12	Mcl1 Bid PPI 72.0, Mcl1-Noxa inh 107.5
Cc1cc(C)c2c(n1)sc1c(=O)[nH]c(SCc3ccccc3)nc12	none
COc1ccc(OC)c(Nc2nc(=O)c3cccnc3s2)c1	Mcl1-Noxa inh 55.7 (no result: MCL1 BIM primary, GLD-1 RNA inh, Bcl-xL primary)
CCOc1ccc(NC(=O)CC2C(=O)N(c3ccc(OC)cc3)C(=S)N2Cc2ccccn2)cc1 (stereo unspecified)	Mcl1 Bid PPI 82
O=C(NC1CC1)c1cc(-c2ccco2)nc2ccccc12	Mcl1-Noxa inh 104.9 (no result: MCL1 BIM primary, GLD-1 RNA inh, Bim-Mcl-1, Bcl-xL primary)
COc1ccc(S(=O)(=O)Nc2c(C)nc3nc[nH]n3c2=O)cc1	Mcl1 Bid PPI 66.1
OCCCc1nc2n(n1)C(c1ccccc1)C=C(c1ccccc1)N2 (stereo unspecified)	none
CN1c2ccccc2Oc2nnc(Cl)cc21	none
O=c1[nH]c2cc3c(cc2cc1CN(Cc1ccccc1)Cc1nnnn1Cc1ccco1)OCCO3	none (no result: MCL1 BIM primary, GLD-1 RNA inh, Bcl-xL primary)
Cc1ccc2c(c1)-n1c(nc3ccccc3c1=O)C(Cc1ccccc1)NC2=O (stereo unspecified)	none (no result: MCL1 BIM primary, Mcl1 Bid PPI, Bim-Mcl-1, Bcl-xL primary, Mcl1-Noxa inh)
CN(C(=O)c1cccc(S(=O)(=O)N2CCCC2)c1)C1CCCCC1	none (no result: Mcl1 Bid PPI, Bim-Mcl-1, Mcl1-Noxa inh)
O=C(Nc1ccc(N2CCCC2)c(Cl)c1)c1ccc([N+](=O)[O-])o1	Mcl1-Noxa inh 59 (no result: MCL1 BIM primary, GLD-1 RNA inh, Bcl-xL primary)
O=C(/C=C/c1ccc(Br)cc1)NC(=S)Nc1ccc(S(=O)(=O)Nc2nccs2)cc1	Mcl1 Bid PPI 58.5, Mcl1-Noxa inh 52.3
COc1cc([N+](=O)[O-])ccc1NC(=S)Nn1cnnc1	Bcl-xL primary 35.8 (no result: Mcl1 Bid PPI, Bim-Mcl-1, Mcl1-Noxa inh)
CCOc1ccc2c(c1)C(=O)c1cc(OCC(=O)O)ccc1-2	none (no result: Bim-Mcl-1)
O=C(CCN1CCN(c2ccccc2)CC1)N/N=C/c1ccc(O)c(O)c1O	Mcl1-Noxa inh 77.0 (no result: MCL1 BIM primary, GLD-1 RNA inh, Bcl-xL primary)
O=C1C2CC=C(Cl)CC2C(=O)N1CCc1c[nH]c2ccccc12 (stereo unspecified)	none
CCS(=O)(=O)N1CCN(C2CCC(c3ccccc3)CC2)CC1 (stereo unspecified)	Mcl1 Bid PPI 54
CC(C)N1C(=O)/C(=C/c2nc3ccccc3c(=O)n2-c2ccccc2)c2ccccc21	Mcl1 Bid PPI 78, Mcl1-Noxa inh 55
COc1cc2[nH]c(=S)n(N(C(C)=O)C(C)=O)c(=O)c2cc1OC	Mcl1 Bid PPI 97
C=CCn1c(=N)n(CC(O)c2ccco2)c2ccccc21 (stereo unspecified)	Bcl-xL primary 34
CCN(CC)c1ccc(NC(=O)c2cccc(C)c2OC)c(C)c1	Mcl1-Noxa inh 62
CCCCn1c(NCc2cccs2)nc2ccccc21	Mcl1-Noxa inh 51
COC(=O)C1=C(C)NC2=C(C1c1ccc(O)cc1)S(=O)(=O)c1ccccc12 (stereo unspecified)	none
CN(CCc1ccccn1)C(=O)CCC1CCCN(C(=O)c2ccccn2)C1 (stereo unspecified)	none
O=C(COc1ccc([N+](=O)[O-])cc1)NNC(=O)Nc1cccc(F)c1	none (no result: Mcl1 Bid PPI, Bim-Mcl-1, Mcl1-Noxa inh)
CCN1/C(=C/c2ccc3cc(C)ccc3[n+]2CC)Sc2cc(C)c(C)cc21	none (no result: MCL1 BIM primary, GLD-1 RNA inh, Bcl-xL primary)
CCc1nnc(NS(=O)(=O)c2ccc(NC(=S)NC(=O)/C=C/c3ccc(OC)cc3)cc2)s1	none
CC(C)(C)CC(=O)Nc1nnc(SCC(=O)Nc2ccccc2F)s1	none
C#CCOCCOCCOCCNc1nc(N2CCN(C(=O)[C@H](CCCCN)n3cc(CCCC)nn3)CC2)nc(N2CCN(C(=O)[C@H](Cc3ccc(O)cc3)n3cc(CCO)nn3)CC2)n1	Mcl1 Bid PPI 57
CC(=O)Cc1nsc(NC(=O)c2ccc(-c3cc(C(F)(F)F)ccc3Cl)o2)n1	Mcl1 Bid PPI 68
